Assay results as given in PubChem BioAssay (NCATS).
Results filed as inconclusive are left out. The source made the active and inactive calls. The call rests on the fitted dose curve; in most records, active means well fitted cell-killing curve with a large enough effect; inconclusive means small, poorly fitted or top-dose-only effect, or effect the other way; inactive means flat fitted curve, though single readings scatter.

Test system: Tov112D
Experiment: Primary qHTS to identify gynecologic anti-cancer compounds using libraries of approved drugs and bioactive compounds (AID 1345084); further: nearly all actives have a fitted effect of over 55% in size
Settings: Gynecologic cancer cell panel viability, ATPlite luminescence, 48 h; series mostly up to 57.5 µM; activity change, negative = cytotoxicity: at the top concentration
Procedure, shortened: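 48 h compound exposure at 37 C, 5% CO2; five-point qHTS. ATPlite luminescence readout of cell ATP.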
On the % scale 0 is the no-effect control and ±100 the full control effect; potency means the concentration at half of the fitted maximal effect.

Row | SMILES | activity change, negative = cytotoxicity | Potency
1 | C=C1C(=O)OC2C1CCC1(C)C(O)CC=C(C)C21 (centres undefined) | -1.57% (inactive) | 
2 | CCOc1cc(C(C)(C)C)ccc1C1=N[C@@](C)(c2ccc(Cl)cc2)[C@@](C)(c2ccc(Cl)cc2)N1C(=O)N1CCN(CC(=O)N2CCOCC2)CC1 | -0.851% [at 38.5 µM] (inactive) | 
3 | CC1(C)CC[C@]2(C(=O)O)CC[C@]3(C)C(=CCC4[C@@]5(C)C[C@@H](O)[C@H](O)C(CO)(CO)C5CC[C@]43C)C2[C@@H]1O (some centres undefined) |  | 7.94 µM (active)
4 | O=c1nc(-c2ccccn2)sc2ccccc12 | 0.155% (inactive) | 
5 | COc1cc2ncnc(Nc3ccc(O)c(Br)c3)c2cc1OC | -2.86% (inactive) | 
6 | C=C(C(=O)O[C@H]1C/C(C)=C/CC/C(CO)=C/[C@H]2OC(=O)C(=C)[C@H]12)C(O)CO (some centres undefined) | 10.1% [at 38.5 µM] (inactive) | 
7 | O=C(NCCCn1ccnc1)c1cc(-c2ccco2)on1 | 1.07% (inactive) | 
8 | CCn1c(=O)c(-c2ccc(Cl)cc2Cl)cc2cnc(Nc3ccc(N4CCNCC4)c(F)c3)nc21 | -4.39% (inactive) | 
9 | C/C=C(\C)C(=O)O[C@H]1C=C(CO)C(=O)[C@H](OC(C)=O)[C@H]1C(C)C | -27.9% [at 38.5 µM] (inactive) | 
10 | C/C(=N\N=C(N)N)c1cc(NC(=O)CCCCCCCCC(=O)Nc2cc(/C(C)=N/N=C(N)N)cc(/C(C)=N/N=C(N)N)c2)cc(/C(C)=N/N=C(N)N)c1 | -28% (inactive) | 
11 | COc1cc(F)c(F)c(Nc2ccc(I)cc2F)c1NS(=O)(=O)C1(CC(O)CO)CC1 (centres undefined) | -32.5% (inactive) | 
12 | CC1OC2OC(=O)C3(C)CC4C5(CO5)C5=CC(=O)OC(C)(C)C5=CC(=O)C4(C)C(C1=O)C23 (centres undefined) | 1.49% [at 25.3 µM] (inactive) | 
13 | CNC(C)C(=O)NC(C(=O)N1CCCC1C(=O)Nc1snnc1-c1ccccc1)C1CCCCC1 (centres undefined) | 22.6% (inactive) | 
14 | COc1cc2ncc(-c3ccccc3)nc2cc1OC | -16.8% (inactive) | 
